# Test results published in PubChem BioAssay (NCI).
# About 83,000 compounds went through this panel and 20% of them were active in at least one assay; those are over-represented in the sample as a whole.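 Single-dose data. Exposure time 48 hours. Values below 10 considered active.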 A number with no mark means an inactive call. Active and inactive are the calls of the source.
# System: EKVX NSCLC
# Experiment: NCI-60 one-dose screen, 48 h (100 = growth as untreated, 0 = no growth, -100 = all killed)
# Conditions: 10 µM
# Procedure: Growth inhibition of the EKVX human Non-Small Cell Lung tumor cell line is measured as a screen for anti-cancer activity. Cells are grown in 96 well plates and exposed to the test compound for 48 hours. Compounds are tested at a single concentration, which is 10^-5 M for most compounds. The reported endpoint is percent growth (GI% or GIPRCNT), where numbers from 0 - 100% represent growth inhibition, and numbers from -100% - 0 represent cell death. For example, a value of 40 represents 60% growth inhibition. A value of 0 means no net growth occurred over the course of the experiment. A value of -40 indicates 40% of cells at the beginning of the experiment died by the end of the experiment. A value of -100 means all cells are dead at the end of the experiment.
# NCI-60 Human Tumor Cell Lines Screen was performed using the standard one-dose NCI protocol, which is described in more detail at https://dtp.cancer.gov/discovery_development/nci-60/default.htm.
# Compounds with GIPRCNT values below 10 were considered active. Activity score was based on GIPRCNT using the following formula: […]
# Score is 0 for GIPRCNT values of 100 or above, 50 for GIPRCNT values of 0, and 100 for GIPRCNT values of -100.
row,SMILES,growth
1,CCCCOCCOCCOCc1cc2c(cc1Br)OCO2,104%
2,COCCOC(=O)NC(=O)Nc1ccc(/C(=N/O)c2ccc(Cl)cc2)cc1,29.6%
3,CCN(CCCNC(=O)Cc1cc(=O)oc2cc(N(C)C)ccc12)CCNc1ccnc2cc(Cl)ccc12,99.8%
4,Cc1ccc2nc3[nH]c(=O)[nH]c(=O)c3c(N)c2c1,59.9%
5,Cc1cc(C)c2nc(C)c(C)[n+]([O-])c2c1,99.1%
6,c1ccc(CNc2nc(Nc3ccc(-c4nc5ccccc5[nH]4)cc3)c3cn[nH]c3n2)cc1,18%
7,S=c1c2ncccc2c(-c2ccccn2)nn1Cc1ccccn1,99.3%
8,Clc1cc(Cl)c(Cl)c(-c2nc(-c3cccnc3)cs2)c1,93.2%
9,C=CCn1ccc(=O)nc1SC,104%
10,CCOC(=O)c1cc2c(n1Cc1cc(OC)cc(OC)c1)-c1oncc1CC2,34.5%
11,CN1/C(=C\C(I)C(I)C2=[N+](C)c3ccccc3C2(C)C)C(C)(C)c2ccccc21 (stereo not given),7.21% (active)
12,Nc1ccc2c(c1)Cc1cc(N)c(Cl)cc1-2,57.2%
13,CC(=O)n1nc(C(=O)OC(C)(C)C)c2cc(F)c(F)cc21,105%
14,O=C(/C=C/c1nnc2n(Cc3ccccc3)c(=O)c3c4c(sc3n12)CCCC4)c1ccccc1,92.4%
15,CCOC(=O)c1sc(NC(=O)c2cc(OC)c(OC)c(OC)c2)nc1C,99.8%
16,Cc1cc(C(C)(C)CC(C)(C)C)ccc1OCCOCC[N+](C)(C)Cc1ccccc1,-0.736% (active)
17,COc1ccc(Cn2cc3c(c2-c2cc(OC)c(OC)c(OC)c2)CCc2cnoc2-3)cc1[N+](=O)[O-],20.4%
18,CN(C)c1ccc2cc(-c3cc4c(oc3=O)-c3ccccc3OC4O)c(=O)oc2c1 (stereo not given),22.6%
19,COc1cc(/C=C2\C(=O)Nc3cc(C)c(O)cc32)cc(OC)c1OC,48.5%
20,Clc1cc(Cl)c(OCCCCCCN2CCNCC2)c(Cl)c1,63.3%

row,SMILES,growth
1,C[N+]1=C(/C=C/c2ccc(I)cc2)C(C)(C)c2ccccc21,91.5%
2,O=C(OCC1OC(n2cc(C(F)(F)F)c(=O)[nH]c2=O)CC1OC(=O)c1ccc([N+](=O)[O-])cc1)c1ccc([N+](=O)[O-])cc1 (stereo not given),107%
3,CCC(CCNc1cc(OC)cc2cccnc12)CN1C(=O)c2ccccc2C1=O (stereo not given),95.5%
4,Oc1[nH]c2ccccc2c1/C=c1/cc2c(c(-c3ccc(C(F)(F)F)cc3)n1)=Nc1ccccc1-2,52.1%
5,Nc1c(C(=O)Nc2ccccc2F)sc2nc3c(cc12)C(=O)CCC3,56.3%
6,COC1OC2COC(c3ccccc3)OC2C(=O)C1NC(=O)c1ccccc1 (stereo not given),79.5%
7,Cc1c(C(=O)N[C@H](CO)Cc2ccccc2)[nH]c2ccc(Cl)cc2c1=O,94.4%
8,CCN(CC)CCCOC(=O)Nc1ccccc1Cl,108%
9,CC(=O)OC1Oc2ccccc2-c2oc(=O)c(-c3cc(=O)oc4cc(O)ccc34)cc21 (stereo not given),86.6%
10,O=[N+]([O-])c1ccc(Br)o1,101%
11,CCOC(=O)C(=O)Cc1cccnn1,111%
12,O=C(CCc1ccccc1)N1CCN(C(=O)CCc2ccccc2)CC1,115%
13,NC(=O)C1CCCN(Cc2c[nH]c3ccccc23)C1 (stereo not given),99.9%
14,O=C(O)c1cc(C(F)(F)F)cc(C(F)(F)F)c1,105%
15,Nc1cc(O)cc(O)c1,97.1%
16,O=CNc1c(Cl)cc2c(c1Cl)Cc1cc([N+](=O)[O-])ccc1-2,30.7%
17,COc1ccc(C(=O)n2nc(CC(=O)NCc3ccccc3)nc2N)cc1,113%
18,COc1cc(Cn2c(-c3ccccc3)c(Cl)c3c2-c2oncc2CC3)cc(OC)c1,90.6%
19,COc1cc(/C=C/C(=O)c2cc(-c3ccc(C(F)(F)F)cc3)ccc2O)cc(OC)c1OC,61.2%
20,COC(=O)[C@]12CC[C@@H](C)[C@H](C)[C@@H]1C1=CC[C@@H]3[C@@]4(C)C[C@@H](O)[C@H](O)[C@@](C)(CO)[C@@H]4[C@H](O)C[C@@]3(C)[C@]1(C)CC2,-33.1% (active)
